ANO1 activ = mouse TMEM16A channel activation, primary screen; HEK293 TMEM16A/YFP-H148Q/I152L, iodide quench fluorescence; hits give low values; B-score at 10 µM; actives 0.3% (n = 340,000);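 active = fluorescence-ratio B-score plate-corrected deviation score at least 3 library SD below zero, with starting fluorescence score within 5 deviations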;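 also: channel opened by trigger with iodide after compound preincubation; score built on the fluorescence ratio of max minus min over baseline; more negative score means more quench and so TMEM16A activation or potentiation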
TMEM16A inh = blocks the mouse calcium-activated chloride channel TMEM16A | Q8BHY3 | HEK293 TMEM16A/YFP iodide influx fluorescence, ionomycin | normalized B-score (activity score, 25-100; higher = stronger inhibition) at 10 µM | actives 1.2% (n = 310,000);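 active = ratio plate-corrected score three or more library SD toward inhibition, starting fluorescence score within five deviations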;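 also: score derived from kinetic fluorescence span divided by baseline fluorescence per well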
HDAC3 inhib = human HDAC3 inhibition. AID 2718. inhibition, % at 8.3 µM. O15379. recombinant HDAC3, fluorogenic peptide/trypsin coupled, fluorescence. actives 0.15% (n = 320,000); in the data active = inhibition above about 26%, passing the limit was not always enough; inconclusive = no clear call, values can overlap the other calls
CHT inh = inhibits the human high affinity choline transporter; CHT-expressing cells, membrane potential dye, choline response; hits give low values; Q9GZV3; AID 488975; actives 0.86% (n = 310,000); B-score at 10 µM;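 active = B-score over 3 SD under the library average, and starting fluorescence ratio not unusually high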;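 also: choline stimulus applied at its EC90 after an EC20 pre-addition; B-score computed on integrated fluorescence ratio after choline addition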
CHT allo act = human CHT allosteric activation; CHT-expressing cells, membrane potential dye, choline EC20; hits give high values; LV-AA mutant CHT in HEK293 cells; B-score at 10 µM; actives 0.49% (n = 310,000); AID 488977;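 active = initial fluorescence not abnormally high and integrated response B-score, plate-corrected, over 3 SD above library mean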
PHOSPHO1 inh = PHOSPHO1 (human) inhibition; Q8TCT1; recombinant PHOSPHO1, absorbance phosphatase assay; inhibition, % at 13.3 µM; actives 1.1% (n = 290,000); AID 1565; in the data active = inhibition above about 60%
Target sequence (Q8TCT1 whole entry, looked up): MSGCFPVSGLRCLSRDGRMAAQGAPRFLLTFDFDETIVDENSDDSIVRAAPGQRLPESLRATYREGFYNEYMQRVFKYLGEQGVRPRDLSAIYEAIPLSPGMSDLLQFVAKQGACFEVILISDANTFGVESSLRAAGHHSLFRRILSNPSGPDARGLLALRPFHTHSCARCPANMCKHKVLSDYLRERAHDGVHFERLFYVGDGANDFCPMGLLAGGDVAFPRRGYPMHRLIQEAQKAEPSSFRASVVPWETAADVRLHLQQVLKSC
CHT block conf = human CHT inhibition, confirmatory screen. shares compounds with CHT inh. CHT-expressing cells, choline membrane potential dye; LV-to-AA substituted CHT, HEK293 cells. CHT activity remaining % of control (hits give low values), % at 10 µM. actives 70% (n = 2,400);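 active = choline transporter activity left, mean of duplicates at 10 µM, below buffer-only control mean minus 3 SD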;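 also: depolarization triggered by choline at its EC90 following an EC20 pre-addition; 0% = hemicholinium-3 full block and 100% = buffer-only control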
HEK293 CHT ctr = activity in parental HEK293 cells lacking CHT; actives 4% (n = 2,400); membrane potential dye, choline response; active = decrease or increase beyond buffer ±3SD; membrane potential ratio readout (active if shifted either direction beyond buffer ±3SD; no single direction) at 10 µM; shares compounds with CHT inh;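 also: parental cells lack the transporter so any hit is non-specific; ratio is peak minus trough fluorescence over baseline after EC90 choline challenge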
* hit, by the source's call; i = inactive; u = inconclusive; x = no result shown. Most compounds without a hit are left out; they make up all but 3.2% or so of the library.

SMILES	ANO1 activ	TMEM16A inh	HDAC3 inhib	CHT inh	CHT allo act	PHOSPHO1 inh	CHT block conf	HEK293 CHT ctr
CC1CCCC(C)N1CCCNC(=O)CN1C(=O)COc2ccc(S(=O)(=O)N3CCOCC3)cc21 (centres undefined)	i	i	-1	i	i	31	x	x
CCC(C(=O)OCC(=O)C1(O)CCC2C3CCC4=CC(=O)CCC4(C)C3C(O)CC21C)C(C)C (centres undefined)	i	x	x	x	x	x	x	x
Cc1cc(C)n(-c2ccc(C(=O)C(C#N)c3nc4ccccc4n3C)cc2)n1 (centres undefined)	i	i	-6	i	i	-1	x	x
CCOC(=O)Cc1c(C)nc(N)[nH]c1=O	i	i	-4	i	i	32	x	x
CC1CCC(NC(=O)c2ccc(NC(=O)CC3SC(N4CCCC4)=NC3=O)cc2)CC1 (centres undefined)	i	i	1	-11*	i	x	11%*	i
CCCc1nnc(NC(=O)c2nc(S(=O)(=O)Cc3ccc(C)cc3)ncc2Cl)s1	i	i	3	-7.4*	i	8	7.6%*	i
COC(=O)c1c(C)[nH]c(C(=O)NCc2ccco2)c1C	i	i	-3	i	i	24	x	x
Cc1ccnc(Nc2nc(-c3ccc(Cl)cc3)cs2)c1	i	i	-4	i	i	14	x	x
C/C(=N\NC(=S)Nc1cccc(C)c1)c1cc2ccccc2o1	i	i	-9	i	i	-183	x	x
Cc1cccc(N=Cc2cc(Br)cc(Cl)c2O)c1	i	i	-8	-7.8*	i	-7	57%*	i
Cc1ccc(SCC2=NN(c3nc(C)cc(C)n3)C(=O)C2)cc1	i	i	-1	-6.5*	i	0	23%*	i
N#CCN1CCN(CCC(=O)Nc2ccc(OCc3ccccc3)cc2)CC1	i	i	0	i	i	8	i	i
CC(=O)C1=C(C)NC(SCC(N)=O)=C(C#N)C1CC(C)C (centres undefined)	i	i	0	i	i	-3	x	x
Cc1nonc1NC(=O)CSc1cn[nH]n1	i	i	u	i	i	19	x	x
O=C1C(Cl)=C(NS(=O)(=O)c2ccc([N+](=O)[O-])cc2)C(=O)c2ccccc21	i	i	-1	-5.8*	i	25	49%*	2.3*
COc1cc(NC(=O)[C@H](C)NC(=O)N2CCn3c2nc2ccccc23)cc(OC)c1	i	i	-5	i	i	44	x	x
CC(C)(C)n1nnnc1C(c1ccc2ncccc2c1)N1CCC(O)CC1 (centres undefined)	i	i	-6	-5.3*	i	-3	i	i
C/C(=N\NC1=NCCN1)c1ccc(Cl)cc1	i	i	-2	-6.7*	i	33	52%*	i
COc1ccc(Nc2nc(NCC3CCCO3)nc(N)c2[N+](=O)[O-])cc1 (centres undefined)	i	i	0	i	i	42	x	x
CCN(CC)CCCN1C=C2C(=O)C(C)(OC(=O)CCC(=O)OC)C(=O)C=C2C=C1C1CC1 (centres undefined)	i	i	5	-5.7*	i	x	45%*	i
CCC(=O)Nc1cc(Cl)ccc1N1CCN(C(=O)CC)CC1	i	i	-11	-8.1*	i	10	67%*	i
Cc1ccccc1OCC(=O)NCCCNC(=O)c1ccccn1	i	i	-3	i	i	12	x	x
Cn1cc([N+](=O)[O-])c(C(=O)N/N=C/c2cc3c(cc2Br)OCO3)n1	i	i	19	-9.1*	i	21	i	i
CCOc1ccccc1NC(=O)C(OC(=O)c1ccc(CC)cc1)c1ccccc1 (centres undefined)	i	i	9	i	i	23	x	x
CC(C)n1cc([C@@H]2C[C@H]3CN(Cc4cccc(Cl)c4)C(=O)[C@]34CCCN24)cn1	i	i	-3	-5.3*	i	-3	i	i
SMILES	ANO1 activ	TMEM16A inh	HDAC3 inhib	CHT inh	CHT allo act	PHOSPHO1 inh	CHT block conf	HEK293 CHT ctr
CCc1nnc(NC(=O)c2cc(S(=O)(=O)N(CC)CC)ccc2Cl)s1	i	i	-3	-5.9*	i	-7	52%*	i
CN(C)S(=O)(=O)c1ccc(NC(=O)C2CC3C=CC2C3)cc1 (centres undefined)	i	i	-2	-6.7*	i	-9	i	i
Nc1ccc(C2(c3ccc(N)cc3)C(=O)Nc3ccccc32)cc1	i	i	-4	-14*	i	40	-27%*	9*
Clc1ccc(CSc2ncccn2)cc1	i	i	x	i	i	-25	x	x
CCOc1ccc(-n2c(SCc3nc(-c4cccs4)no3)nnc2-c2ccncc2)cc1	i	i	-3	-5*	i	24	i	i
COC(=O)C1CCCN1S(=O)(=O)c1ccccc1NC(=O)c1cc(OC)c(OC)c(OC)c1 (centres undefined)	i	i	-12	i	i	-18	x	x
CCCOC(=O)C(=O)NNc1ccccc1	i	i	-3	i	i	4	x	x
Cc1cccc(NC(=S)NCc2ccc3c(c2)OCO3)c1C	i	i	4	i	i	-2	x	x
CCOc1ccccc1C(=O)NC(C)c1ccc2c(c1)OCO2 (centres undefined)	i	i	3	-6.4*	i	32	46%*	i
O=C(OCC(=O)N1CCCCC1)c1cccs1	i	x	-3	x	x	x	x	x
COc1ccc(C(=O)N2CCCCCCC2)cc1OC1CCN(C(C)C)CC1	i	i	-5	i	i	20	x	x
COC(=O)c1ccc(COC(=O)C(CCS(C)(=O)=O)N2C(=O)c3ccccc3C2=O)cc1 (centres undefined)	i	i	-9	-6.3*	i	-9	i	i
Cc1c(NC(=O)CSc2nnc(C(C)Oc3ccc(Cl)cc3)n2-c2ccccc2)c(=O)n(-c2ccccc2)n1C (centres undefined)	i	i	2	-10*	i	36	22%*	i
Cc1onc(-c2ccccc2Cl)c1C(=O)Nc1nnc(-c2cccc([N+](=O)[O-])c2)s1	i	100*	7	-6.9*	i	14	51%*	i
Cn1c(SCc2nc(-c3cccs3)no2)nnc1C1CCCCC1	i	i	0	-7.2*	i	-20	i	i

Assay outcomes: PubChem, several laboratories
